Laboratory results: PubChem BioAssay (NCI)
Compounds without any hit were thinned out: in the full panel of roughly 83,000, 20% have a hit.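 Testing used 96-well plates and a 48-hour single-concentration exposure. Example: -40 means 40% of the starting cells died.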 A number with no mark means an inactive call. Calls of active or inactive are those of the source. The calls were made as follows: active = growth percent below 10; inactive = the rest.

Key:
Assay in all cases: NCI-60 one-dose screen, 48 h (100 = growth as untreated, 0 = no growth, -100 = all killed)
Details in all cases: 10 µM unless noted
DU-145 prostate = test system: DU-145 prostate
K-562 leukemia = test system: K-562 leukemia
MALME-3M melanoma = test system: MALME-3M melanoma
MDA-MB-231 breast = test system: MDA-MB-231 breast
RXF 393 renal = test system: RXF 393 renal
SF-268 CNS = test system: SF-268 CNS
SF-295 CNS = test system: SF-295 CNS
SF-539 CNS = test system: SF-539 CNS
UACC-257 melanoma = test system: UACC-257 melanoma
M14 melanoma = test system: M14 melanoma
HCT-15 colon = test system: HCT-15 colon
HT29 colon = test system: HT29 colon
SNB-19 CNS = test system: SNB-19 CNS
U251 CNS = test system: U251 CNS
PC-3 prostate = test system: PC-3 prostate
SK-MEL-5 melanoma = test system: SK-MEL-5 melanoma
UACC-62 melanoma = test system: UACC-62 melanoma
LOX IMVI melanoma = test system: LOX IMVI melanoma
SK-MEL-28 melanoma = test system: SK-MEL-28 melanoma

Compound	growth (DU-145 prostate)	growth (K-562 leukemia)	growth (MALME-3M melanoma)	growth (MDA-MB-231 breast)	growth (RXF 393 renal)	growth (SF-268 CNS)	growth (SF-295 CNS)	growth (SF-539 CNS)	growth (UACC-257 melanoma)	growth (M14 melanoma)	growth (HCT-15 colon)	growth (HT29 colon)	growth (SNB-19 CNS)	growth (U251 CNS)	growth (PC-3 prostate)	growth (SK-MEL-5 melanoma)	growth (UACC-62 melanoma)	growth (LOX IMVI melanoma)	growth (SK-MEL-28 melanoma)
CCOC(=O)c1cnc2ccc(Br)cc2c1Nc1cccc(S(=O)(=O)NC)c1	103%	100%	99.1%	95.4%	99.5%	94.9%	94.2%	98.2%	114%	114%	80.5%	101%	100%	109%	102%	96.6%	96.9%	93.6%	122%
Cc1ccc(-c2nc(/C=N/Nc3cc(C)nc4ccc(Br)cc34)c(C)o2)cc1	-33.3% (active)	-33.2% (active)	-82% (active)	-91.9% (active)	-94.1% (active)	-59.4% (active)	85.7%	71.3%	97%	-50.2% (active)	-83.7% (active)	-70% (active)	-48.9% (active)	-76.4% (active)	5.84% (active)	63.8%	86.4%	-88.5% (active)	-13.5% (active)
Nc1c(C(=O)Nc2ccccc2)sc2nc3c(cc12)CN(CCc1ccccc1)CC3	98.3%	82.2%	95.7%	90.4%	121%	93.2%	103%	95.3%	110%	108%	107%	104%	95.4%	91.3%	88.1%	92.9%	86.4%	87.5%	106%
COc1cccc(-c2nc3sccn3c2-c2ccnc(NCCCNS(=O)(=O)c3ccccc3)c2)c1	42.2%	13.9%	50.8%	58.8%	63.7%	49.9%	28.6%	73.1%	50.9%	38%	27.6%	41.6%	68.7%	65.4%	15.9%	-29.8% (active)	-27.7% (active)	35.1%	66.8%
CC[C@H](Nc1ncnc(N)c1C(N)=O)c1nc2cccc(NCc3ccc(C(=O)NO)cc3)c2c(=O)n1-c1ccccc1	97.6%	55.6%	67.2%	83.8%	55.2%	90.1%	93.2%	75.1%	63.4%	95.9%	105%	88.7%	68.2%	52.9%	92.1%	87.9%	63.3%	103%	69.2%
Brc1cccc(-c2nc(-c3ccc4c(c3)OCCO4)co2)c1	88.2% [25 µM]	18.5% [25 µM]	50.2% [25 µM]	47.5% [25 µM]	66.2% [25 µM]	73.6% [25 µM]	52.4% [25 µM]	52.2% [25 µM]	87.3% [25 µM]	46% [25 µM]	34.5% [25 µM]	17.1% [25 µM]	63.1% [25 µM]	43.3% [25 µM]	74% [25 µM]	57.6% [25 µM]	44.6% [25 µM]	45.4% [25 µM]	72.9% [25 µM]
Brc1cccc(-c2cc(-c3ccc4c(c3)OCCO4)[nH]n2)c1	21% [25 µM]	14.7% [25 µM]	49.1% [25 µM]	33.4% [25 µM]	-18.6% [25 µM] (active)	50.5% [25 µM]	0.112% [25 µM] (active)	-14.1% [25 µM] (active)	62.4% [25 µM]	20.9% [25 µM]	15.9% [25 µM]	1.56% [25 µM] (active)	34% [25 µM]	22% [25 µM]	26.3% [25 µM]	10% [25 µM]	36.8% [25 µM]	34% [25 µM]	59.7% [25 µM]
CC(C)[C@@H]1CC[C@]2(C(=O)NCCCCN=C(N)N)CC[C@]3(C)[C@H](CC[C@@H]4[C@@]5(C)CCC(=O)C(C)(C)[C@@H]5CC[C@]43C)[C@@H]12	81.3%	24.6%	19%	74.3%	93.8%	54.8%	102%	69.5%	71.1%	71.2%	96.4%	40.2%	41.9%	30.8%	46.6%	20.4%	48.2%	69.9%	15.6%
Cc1ccc(-c2nc(/C=N/Nc3cc(C)nc4ccc(Cl)cc34)c(C)o2)cc1	3.19% (active)	-10.9% (active)	-74.6% (active)	-83.9% (active)	-84.9% (active)	-52.7% (active)	17.1%	-77.7% (active)	107%	-14.2% (active)	-67.5% (active)	-77.9% (active)	-44.7% (active)	-94.8% (active)	33.7%	49.6%	31.7%	-80.3% (active)	-68.8% (active)
COc1cc(NCCCCCN=C(N)NC(N)=NC(C)C)c2ncccc2c1	104%	26.1%	-19.2% (active)	22%	131%	29%	98.3%	44.9%	-8.06% (active)	67.7%	110%	54.2%	33.2%	20.5%	32.8%	5.87% (active)	36.8%	9.91% (active)	60.1%
COc1ccc(-c2cn3c(ccc4ccccc43)n2)cc1	104%	94.7%	106%	83.3%	121%	101%	89.9%	90.5%	118%	112%	92.4%	108%	99.3%	105%	89.2%	78%	85.3%	95.1%	117%
OC(c1cccc(C(F)(F)F)c1)c1cnccc1NC1CCCCCC1 (stereo not given)	71.6%	3.23% (active)	-77.7% (active)	10.6%	32.3%	60.5%	14.2%	74.2%	39.5%	-21.8% (active)	8.21% (active)	-6.41% (active)	69.3%	-2.39% (active)	22.4%	-68.2% (active)	55%	-18.7% (active)	-12.9% (active)
CCCCCCNC(=O)Oc1ccc(/C(=C(\C)c2ccccc2)c2ccc(OCCN(CC)CC)cc2)cc1	87.7%	2.08% (active)	33%	68.9%	32.7%	55.8%	83.1%	50%	-1.51% (active)	-40.1% (active)	4.48% (active)	-16.1% (active)	63.6%	38.2%	45.4%	41.9%	18.4%	67.8%	61.1%
CCN(CC)CC#CCOC(=O)[C@]1(C)CCC[C@@]2(C)[C@H]1CC(C=O)=C1C=C(C(C)C)CC[C@@H]12	90.1%	20.7%	82.3%	76%	61.2%	75.8%	71.8%	49.1%	85.4%	56.4%	40.9%	9.02% (active)	77.1%	57.2%	45.4%	42.8%	68.9%	73.2%	87.4%
COc1cc(NC(N)=NCC(C)(C)COc2ccc(C(F)(F)F)cc2)cnc1C#N	81.6%	34.5%	57.6%	57%	41%	50.4%	82.9%	72%	69.1%	45.6%	59.9%	26.9%	70.6%	59.9%	49.3%	26.9%	61.7%	67.1%	85.5%
